This is an account of results in PubChem BioAssay (EPA / NIEHS).

The structures appear in SMILES notation. The source made the active and inactive calls. How the source made its calls: active means hit-call score of the fitted dose curve at least 0.9, where 1 is the maximum; inactive means score below 0.9.

A short description of the assay: ATG_VDRE_CIS: Attagene CIS-FACTORIAL HepG2 Assay for human Vitamin D Receptor Element (VDRE) (AID 2282968). To be noted: HepG2 VDRE cis-reporter transcription, actives raise or lower the signal. As for the experimental part: ATG_CIS is a cell-based, multiplexed-readout assay that uses HepG2, a human liver cell line, with measurements taken at 24 hours after chemical dosing in a 24-well plate.ATG_VDRE_CIS is one of 52 assay component(s) measured or calculated from the ATG_CIS assay. It is designed to make measurements of mRNA induction, a form of inducible reporter, as detected with fluorescence intensity signals by Reverse transcription polymerase chain reaction (RT-PCR) and Capillary electrophoresis technology.Data from the assay component ATG_VDRE_CIS was analyzed into 1 assay endpoint. This assay endpoint, ATG_VDRE_CIS, was analyzed with bidirectional fitting relative to DMSO as the negative control and baseline of activity. Using a type of inducible reporter, measures of mRNA for gain or loss-of-signal activity can be used to understand the reporter gene at the transcription factor-level as they relate to the gene VDR. Furthermore, this assay endpoint can be referred to as a primary readout, because this assay has produced multiple assay endpoints where this one serves a reporter gene function. To generalize the intended target to other relatable targets, this assay endpoint is annotated to the nuclear receptor intended target family, where the subfamily is non-steroidal.
Human liver HepG2 cells are transiently transfected with multiple reporter transcription units (MRTUs) in 6-well plates using FuGene 6 reagent (Roche; 3 ml FuGene/1 mg DNA). The MRTU constructs are regulated by a cis-regulating element (promoter). […] A major difference between the CIS and TRANS system is that in CIS activities of endogenous TFs are measured, whereas the TRANS assay evaluates changes in activities of exogenous, chimeric NR-Gal4 proteins. […] At the end of 24 hour incubation, total RNA was isolated using TriZol reagent (Invitrogen). The isolated RNA is then reverse-transcribed using oligo(dT) primer and Mo-MLV reverse transcriptase (Invitrogen) with DNAse I (Ambion) treatment for 30 min. The one-tenth of the produced cDNA was amplified by PCR using Taq DNA polymerase (Invitrogen) and two reporter sequence-specific primers. The PCR products were fluorescently labeled by primer extension with 6-arboxyfluorescein (6-FAM) 5'-labeled reporter sequence-specific primer (2 min at 95 C, 20 s at 68 C and 10 min at 72 C) and these products were digested with 5U of HpaI (New England Biolabs) for 2h at 37 C. The fragments were purified using Qiaquick PCR columns (Qiagen), analyzed on an ABI 3130xL genetic analyzer (Applied Biosystems) with peak positions identified by using a set of X-rhodamine (ROX)-labeled MapMarker1000 molecular weight standards (BioVentures). The raw capillary electrophoresis data was processed using Attagraph software (Attagene).
For the compound `CC(C)[C@H](C(=O)OC(C#N)c1cccc(Oc2ccccc2)c1)c1ccc(OC(F)F)cc1` (stereo not given in full), the half-maximal activity concentration (AC50) (usually the midpoint of the concentration-response curve, whichever way the signal moves) was 1.08 µM (active).

With `CCCCN(CCCC)C(=S)S`, the half-maximal activity concentration (AC50) is 24.3 µM (active).

For `Cc1cc(C(C)(C)c2ccc(O)c(C)c2)ccc1O`, the concentration at half-maximal activity (AC50) was 13.7 µM (active).

In the case of `C=C(C)C(=O)OCC(CC)CCCC` (stereo not given), the result was inactive.

With `COCCl`, the compound was called inactive.

`COc1ccc([N+](=O)[O-])cc1O`: the outcome was inactive.

As for `CCOC(=O)c1ccccc1S(=O)(=O)NC(=O)Nc1nc(Cl)cc(OC)n1`, the result was inactive.

For `CC(C)(C)c1ccc(CCOc2ncnc3ccccc23)cc1`, the compound was called inactive.

With `CCC[CH2][Sn]([Cl])([Cl])[CH2]CCC`, the half-maximal activity concentration (AC50) was 1.24 µM (active).

Take `CC(C=O)Cc1ccc2c(c1)OCO2` (stereo not given): the half-maximal activity concentration (AC50) is 12.8 µM (active).

For `C1CCC(C2CCCCC2)CC1`, the compound was classed as inactive.

`CN(C)C(=S)S`: the outcome was inactive.

Turning to `Clc1cccc(Cl)c1`, the call was inactive.

Regarding `CC(C)CC(C)(c1ccc(O)cc1)c1ccc(O)cc1`, the AC50 was 5.37 µM (active).

Turning to `Brc1ccc(Br)cc1`, the compound was classed as inactive.

For the compound `Cc1cc(Cl)ccc1OCCCC(=O)O`, the compound was classed as inactive.

On to `CC(C)(c1ccccc1)c1cc(-n2nc3ccccc3n2)c(O)c(C(C)(C)c2ccccc2)c1`, for which the outcome was inactive.

As to `CCCSP(=S)(OCC)Oc1ccc(SC)cc1` (stereo not given), the concentration at half-maximal activity (AC50) was 4.63 µM (active).

In the case of `CCOc1cc(C=O)ccc1O`, the outcome was inactive.

Turning to `CC(=O)C(F)(F)C(F)(F)F`, the result was inactive.

Regarding `NC(=O)c1ccc(N)nc1`, the compound was classed as inactive.

As to `CC1CC(=O)O1` (stereo not given), the call was inactive.

In the case of `O=C(Cc1ccccc1)OCCc1ccccc1`, the outcome was inactive.

Regarding `CN(CCCC(O)c1cccnc1)N=O` (stereo not given), the call was inactive.

Consider `O=C(O)C1(c2ccc3c(c2)OC[C@H](Cc2ccc(-c4ccccc4)cc2)[C@H]3O)CCCC1`, for which the outcome was inactive.

For `CCN(CCO)CCO`, the compound was classed as inactive.

In the case of `C=CC(F)(C(F)(F)F)C(F)(F)C(F)(F)F` (stereo not given), the compound was called inactive.

For the compound `CCOP(=S)(OCC)Oc1ccc(Cl)cc1Cl`, the concentration at half-maximal activity (AC50) is 13.9 µM (active).

Regarding `CCCCC(CC)COC(=O)Cl` (stereo not given), the call was inactive.

`N#CCCC(Br)(C#N)CBr` (stereo not given): the half-maximal activity concentration (AC50) was 43.9 µM (active).

Regarding `Clc1ccc(C(Cl)(Cl)Cl)cn1`, the result was inactive.

For the compound `Nc1cccnc1`, the concentration at half-maximal activity (AC50) is 50.1 µM (active).

Consider `N#Cc1cccnc1`, for which the result was inactive.

As for `C#CCO`, the compound was called inactive.

Regarding `CC(c1ccccc1)(c1ccc(O)cc1)c1ccc(O)cc1`, the half-maximal activity concentration (AC50) was 1.8 µM (active).

Take `O=c1[nH]c2ccccc2n1C1CCN(CCCC(c2ccc(F)cc2)c2ccc(F)cc2)CC1`: the call was inactive.

`CC(=Cc1ccccc1)[N+](=O)[O-]`: the call was inactive.

`O=S(=O)(F)C(F)(F)C(F)(F)C(F)(F)C(F)(F)F`: the outcome was inactive.

For `COCC(=O)N(c1c(C)cccc1C)[C@H](C)C(=O)OC`, the call was inactive.

Regarding `O=C1C=CC(=O)c2ccccc21`, the result was inactive.
